Results: the supplement of paper PMC7411054
Structures can show the parent of a compound that is named as a salt.

Columns and labels:
Experiment in all cases: lowest phenotypically active concentration; higher = less potent
Conditions in all cases: treatment time: 24 h
HepG2-ACTB-RAB5A = system: HepG2-ACTB-RAB5A
Outline: (§1)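 Fifteen gene-edited A549, HepG2 and WPMY1 reporter lines (BFP segmentation plus GFP and RFP/FusionRed markers) were treated at 0.3, 1, 3 or 9 µM for 24 h, four wells each, then imaged live. Live-cell features per well were normalised to DMSO control wells. Deviation required ≥3 of 4 wells beyond the 95th percentile of DMSO Euclidean distances, and reproducibility required median replicate Pearson correlation above the 95th percentile of non-replicates. Phenotypic activity needed both criteria.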

HepG2-CANX-COX4 = system: HepG2-CANX-COX4
Outline: as §1

HepG2-GM130-SQSTM1 = system: HepG2-GM130-SQSTM1
Outline: as §1

HepG2-TP53BP1-CLTA = system: HepG2-TP53BP1-CLTA
Outline: as §1

HepG2-TUBA1B-RELA = system: HepG2-TUBA1B-RELA
Outline: as §1

WPMY1-ACTB-RAB5A = system: WPMY1-ACTB-RAB5A
Outline: as §1

WPMY1-CANX-COX4 = system: WPMY1-CANX-COX4
Outline: as §1

WPMY1-GM130-SQSTM1 = system: WPMY1-GM130-SQSTM1
Outline: as §1

WPMY1-TP53BP1-CLTA = system: WPMY1-TP53BP1-CLTA
Outline: as §1

WPMY1-TUBA1B-RELA = system: WPMY1-TUBA1B-RELA
Outline: as §1

Measured: lowest phenotypically active concentration

C#Cc1cccc(Nc2ncnc3cc(OCCOC)c(OCCOC)cc23)c1 [erlotinib]
3 µM: HepG2-ACTB-RAB5A | HepG2-CANX-COX4 | HepG2-GM130-SQSTM1 | HepG2-TUBA1B-RELA
9 µM: HepG2-TP53BP1-CLTA

COc1cc(C[C@H]2C(=O)OC[C@@H]2Cc2ccc(OC)c(OC)c2)ccc1O [Arctigenin]
9 µM: HepG2-ACTB-RAB5A | HepG2-CANX-COX4 | HepG2-GM130-SQSTM1
1 µM: HepG2-TP53BP1-CLTA | HepG2-TUBA1B-RELA

COc1cc2ncnc(Nc3ccc(O)c(Br)c3)c2cc1OC
9 µM: HepG2-CANX-COX4 | HepG2-GM130-SQSTM1
not listed: WPMY1-TUBA1B-RELA
3 µM: all other assays above

COc1ccc2c(NC(=O)Nc3cccc(C(F)(F)F)n3)ccnc2c1
3 µM: HepG2-TUBA1B-RELA | WPMY1-GM130-SQSTM1
9 µM: HepG2-ACTB-RAB5A | HepG2-GM130-SQSTM1 | HepG2-TP53BP1-CLTA
not listed: WPMY1-TUBA1B-RELA
1 µM: all other assays above

FC(F)(F)c1ccc(/C=C/c2nc(COc3ccc(CCCCn4ccnn4)cc3)co2)cc1
≤ 0.3 µM: HepG2-ACTB-RAB5A | HepG2-CANX-COX4 | HepG2-GM130-SQSTM1 | HepG2-TP53BP1-CLTA | HepG2-TUBA1B-RELA

NCC(=O)Nc1ccc(-n2nc(C(F)(F)F)cc2-c2ccc3c(ccc4ccccc43)c2)cc1
≤ 0.3 µM: WPMY1-ACTB-RAB5A | WPMY1-TP53BP1-CLTA | WPMY1-TUBA1B-RELA
3 µM: HepG2-GM130-SQSTM1
1 µM: all other assays above

O=C1NC(=O)C(c2ccccc2[N+](=O)[O-])=C1Nc1ccc(O)c(Cl)c1
9 µM: HepG2-ACTB-RAB5A | HepG2-CANX-COX4 | HepG2-GM130-SQSTM1 | WPMY1-ACTB-RAB5A
3 µM: HepG2-TP53BP1-CLTA | HepG2-TUBA1B-RELA

COc1cc(N2CCC(O)CC2)ccc1Nc1cc(Nc2ccccc2S(=O)(=O)C(C)C)c2cc[nH]c2n1 [Mps1-IN-1 dihydrochloride]
9 µM: WPMY1-ACTB-RAB5A
3 µM: WPMY1-GM130-SQSTM1 | WPMY1-TP53BP1-CLTA
1 µM: HepG2-TUBA1B-RELA
not listed: WPMY1-TUBA1B-RELA
≤ 0.3 µM: all other assays above

CO[C@H]1C[C@@H]2CC[C@@H](C)[C@@](O)(O2)C(=O)C(=O)N2CCCC[C@H]2C(=O)O[C@H]([C@H](C)C[C@@H]2CC[C@@H](OC(=O)C(C)(CO)CO)[C@H](OC)C2)CC(=O)[C@H](C)C=C(C)[C@@H](O)[C@@H](OC)C(=O)[C@H](C)C[C@H](C)C=CC=CC=C1C [Temsirolimus]
3 µM: WPMY1-TUBA1B-RELA
1 µM: HepG2-CANX-COX4 | HepG2-TUBA1B-RELA
≤ 0.3 µM: all other assays above

C[C@H]1COCCN1c1cc(C2(S(=O)(=O)C3CC3)CC2)nc(-c2ccc(NC(=S)NCCO)cc2)n1
1 µM: HepG2-TUBA1B-RELA
≤ 0.3 µM: all other assays above

COc1cc2c(NC3CCN(C(C)C)CC3)nc(N3CCC(F)(F)CC3)nc2cc1OCCCN1CCCC1
≤ 0.3 µM: HepG2-ACTB-RAB5A | HepG2-GM130-SQSTM1 | HepG2-TUBA1B-RELA | WPMY1-GM130-SQSTM1
1 µM: all other assays above

C=C1CN(Cc2ccc(C(=O)Nc3ccccc3N)cc2)C(=O)c2ccccc21
1 µM: HepG2-GM130-SQSTM1 | HepG2-TP53BP1-CLTA | HepG2-TUBA1B-RELA
3 µM: WPMY1-TUBA1B-RELA
≤ 0.3 µM: all other assays above

COc1ccc(-c2cc3c(C)nc(N)nc3n([C@H]3CC[C@H](OCCO)CC3)c2=O)cn1
≤ 0.3 µM: all assays above

CN1c2ccccc2C(=O)N2CCc3c([nH]c4ccccc34)[C@H]21 [Evodiamine]
3 µM: HepG2-CANX-COX4 | HepG2-GM130-SQSTM1 | HepG2-TP53BP1-CLTA | HepG2-TUBA1B-RELA
1 µM: all other assays above

Cc1n[nH]c2ccc(-c3cncc(OC[C@@H](N)Cc4ccccc4)c3)cc12
≤ 0.3 µM: all assays above

COc1cc(C)c(Sc2cnc(NC(=O)c3ccc(CNC(C)C(C)(C)C)cc3)s2)cc1C(=O)N1CCN(C(C)=O)CC1 (stereo not drawn)
3 µM: all assays above

NC(=O)Nc1sc(-c2ccc(F)cc2)cc1C(N)=O
3 µM: HepG2-CANX-COX4
9 µM: all other assays above

CO[C@H]1C=CC=C(C)C(=O)NC2=CC(=O)C(NCCN(C)C)=C(C[C@@H](C)C[C@H](OC)[C@H](O)[C@@H](C)C=C(C)[C@@H]1OC(N)=O)C2=O [17-DMAG hydrochloride]
≤ 0.3 µM: all assays above

Clc1ccc(C2(c3ccc(-c4cn[nH]c4)cc3)CCNCC2)cc1
1 µM: WPMY1-TP53BP1-CLTA
≤ 0.3 µM: all other assays above

O=C(CCCCSc1nc(-c2ccc(-c3ccccc3)cc2)cc(=O)[nH]1)NO
≤ 0.3 µM: all assays above

CNC1CCC2(C)C(=CCC3C2CCC24CN(C)C(C)C2CCC34)C1 (stereo not drawn) [Isoconessimine]
9 µM: HepG2-CANX-COX4
3 µM: WPMY1-CANX-COX4 | WPMY1-GM130-SQSTM1 | WPMY1-TP53BP1-CLTA | WPMY1-TUBA1B-RELA
1 µM: all other assays above
